The record followed here is PubChem BioAssay AID686978 (National Center for Advancing Translational Sciences (NCATS), 2013).

Each structure is given as a SMILES string. Screen size: about 420,000 compounds; about 64,000 (15%) were called active. Inconclusive results (about 27%) are left out. Calls follow the shape of the dose curve; as a rule, active = well fitted inhibition curve with a large enough effect; inconclusive = small, poorly fitted or top-dose-only effect; inactive = flat fitted curve, though single readings scatter. A selection follows. Entries that show only a call come without a potency.
Potency is read from the fitted curve at half-maximal effect.

A short description of this test: qHTS for Inhibitors of human tyrosyl-DNA phosphodiesterase 1 (TDP1): qHTS in cells in absence of CPT. Also: nearly all actives have a fitted effect of over 55% in size. The following applies: DT40 Tdp1-/- hTDP1 cells, no CPT, ATP luminescence, 48 h; activity change, negative = growth inhibition: at 46.2 µM (top of the series). The procedure, abridged:
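Luminescent ATP content (CellTiter-Glo) served as the growth readout. Knockout chicken DT40 cells expressing human TDP1 were exposed to compounds without camptothecin for a minimum 48 hr at 37 °C.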
In general terms: Quantitative high-throughput screening tests each substance at several concentrations.
For the molecule `Cc1ccc2c(O)c(Cc3ccccc3)c(=O)[nH]c2n1`, the Potency result is “inactive”.

As for `NC(=O)CSc1nnc(-c2cccc(S(=O)(=O)N3CCOCC3)c2)o1`, the Potency entry was “inactive”.

For the molecule `O=C(COc1ccccc1)OCc1cc(=O)n2nc(-c3cccs3)sc2n1`, the Potency entry was “inactive”.

`Brc1cnc(N2CCCC2)nc1N1CCCCC1`: the Potency result was “inactive”.

For the molecule `O=C(NCc1cccnc1)c1ccccc1NC(=O)c1c(F)cccc1F`, the Potency result is “inactive”.

Take `COc1ccc(NC(=O)CN(C)C(=O)Cc2coc3cc(C)c(C)cc23)cc1`: the Potency entry is “inactive”.

Regarding `COc1cccc(NC(=O)CS(=O)(=O)c2cn(CC(=O)N3CCOCC3)c3ccccc23)c1`, the Potency result is “inactive”.

Regarding `C=CCn1c(CCNC(=O)c2cccs2)n[nH]c1=S`, the Potency entry was “inactive”.

With `C=CCn1c(Cn2nnc3ccccc32)nnc1SCC(=O)N/N=C/c1cc(Br)cc(OC)c1O`, the Potency entry was “inactive”.

For the molecule `COc1cccc(NC(=O)C/C(C)=N/NC(=O)C2CCCCC2)c1`, the Potency entry is “inactive”.

As for `COc1ccc(S(=O)(=O)NC(C)c2ccccc2)cc1C(=O)N1CCCCC1` (stereo not drawn), the Potency entry is “inactive”.

Consider `Cc1ccc(N2CCN(S(=O)(=O)c3ccc(F)cc3)CC2)c(C)c1`, for which the Potency was 18.4 µM (active).

As to `O=[N+]([O-])c1ccccc1NCc1ccccc1Cl`, the Potency result is “inactive”.

As for `O=C(NCCC1CCCCN1S(=O)(=O)c1ccccc1)C(=O)NCC1CCCO1` (stereo not drawn), the Potency entry is “inactive”.

Regarding `Cc1ccccc1NC(=O)Nc1ccccc1N1CCCCC1`, the Potency was 23.1 µM (active).

Regarding `Cc1ccc(S(=O)(=O)N2CCC(Oc3ccc(-n4cnnn4)cc3)CC2)cc1`, the Potency entry was “inactive”.

Turning to `CC(=O)NCCNC(=O)c1cc(-c2cccc3ccccc23)nc2ccccc12`, the Potency entry was “inactive”.

As to `CN(c1cccc(NC(=O)Nc2ccc(Cl)cc2)c1)S(C)(=O)=O`, the Potency is 25.9 µM (active).

Consider `Cn1nccc1NC(=O)CC(CC(=O)O)c1ccccc1` (stereo not drawn), for which the Potency entry was “inactive”.

Consider `O=C(Nc1ncccn1)c1cccs1`, for which the Potency result is “inactive”.

Consider `O=C(CC1CCCCC1)NCc1ccccc1`, for which the Potency entry is “inactive”.

As to `CCOC(=O)CCc1c(C)c2ccc(OCc3nn[nH]n3)c(C)c2oc1=O`, the Potency result was “inactive”.

In the case of `CC(=O)CC(CC(=O)NC1CCCCC1)c1ccccc1` (stereo not drawn), the Potency entry is “inactive”.

Turning to `CC1Cc2cc(S(=O)(=O)CCC(=O)Nc3ccc(F)c(Cl)c3)ccc2N1C(=O)C1CC1` (stereo not drawn), the Potency is 10.3 µM (active).

Take `O=C(Cc1ccccc1)N1CCN(S(=O)(=O)c2ccc([N+](=O)[O-])cc2)CC1`: the Potency result is “inactive”.

Turning to `COc1ccc(CNc2nc(NCc3ccc(OC)cc3)c3ncn(C4CCCC4)c3n2)cc1`, the Potency is 2.31 µM (active).

Take `COc1ccc(-c2nc3n(c2Br)CCC3)cc1`: the Potency entry is “inactive”.

Take `Cc1noc(C)c1NC(=O)N(C)C[C@@H]1Oc2cc(Br)ccc2S(=O)(=O)N([C@@H](C)CO)C[C@H]1C`: the Potency entry was “inactive”.

As to `Nc1cc(N2CCCCCC2)c2nonc2c1[N+](=O)[O-]`, the Potency entry is “inactive”.

For `CCC(=O)N1CCc2cc(S(=O)(=O)NCCC(=O)Nc3cccc(C)c3C)ccc21`, the Potency entry is “inactive”.

Regarding `CCOC(=O)C1=C(CN2CCCCCC2)NC(=O)NC1c1cccc([N+](=O)[O-])c1` (stereo not drawn), the Potency was 20.6 µM (active).

As to `C=C1O[C@@](CO)(n2cnc3c(N)ncnc32)[C@H](O)[C@@H]1O`, the Potency entry was “inactive”.

In the case of `Cc1ccc(NC(=O)Nc2ccc3oc(C)nc3c2)cc1`, the Potency result was “inactive”.

On to `C[C@@H]1O[C@@H](OC[C@H]2O[C@@H](Oc3c(-c4ccc(O)cc4)oc4cc(O)cc(O)c4c3=O)[C@H](O)[C@@H](O)[C@@H]2O)[C@H](O)[C@H](O)[C@H]1O`, for which the Potency result was “inactive”.

With `O=S(=O)(c1ccc(F)cc1)N1CC=C(c2ccccc2)CC1`, the Potency result is “inactive”.

In the case of `CNC(=O)c1ccsc1NC(=O)c1ccc(S(=O)(=O)N2CCc3ccccc32)cc1`, the Potency is 18.4 µM (active).

In the case of `Cc1cccc([C@@H]2[C@@H]3C(=O)N(Cc4ccccc4)C(=O)[C@@H]3[C@]3(Cc4ccc(Cl)cc4)C(=O)N(c4cccc(Cl)c4)C(=O)N23)c1`, the Potency result is “inactive”.

As to `CCNC(=O)c1c(O)c2cccc3c2n(c1=O)CC3`, the Potency was 23.1 µM (active).

On to `O=C(CN1CCOc2ccccc21)N1CCC(Cc2ccccc2)CC1`, for which the Potency is 11.6 µM (active).

Regarding `Cn1c(=O)c2c(nc(N3CCOCC3)n2CCNC2=NCCC2)n(C)c1=O`, the Potency entry is “inactive”.

As to `O=C(Nc1nonc1-c1ccc(Cl)cc1)c1ccco1`, the Potency result is “inactive”.

Take `Cc1cc(C)cc(NS(=O)(=O)Cc2ccccc2)c1`: the Potency entry was “inactive”.

Consider `Cc1ccc(S(=O)(=O)NCC(C)NS(C)(=O)=O)cc1` (stereo not drawn), for which the Potency result was “inactive”.

Turning to `Cc1ccc(-n2ncc3c(=O)n(-c4ccc(C)c(C)c4)c(-c4ccco4)nc32)cc1`, the Potency is 18.4 µM (active).

As to `CCOC(=O)Cc1csc(NC(=O)C(C)(C)C)n1`, the Potency result was “inactive”.

For the molecule `CCc1ccc(N2CC(O)=C(c3nc4ccccc4c(=O)[nH]3)C2=N)cc1`, the Potency is 14.6 µM (active).

Turning to `C=CC[C@@H](CC(=O)NCCO)C(=O)N[C@H](C)COC(=O)[C@@H](CC=C)CC(=O)OC(C)(C)C`, the Potency result is “inactive”.

Consider `CC(=O)Nc1ccc(S(=O)(=O)Nc2ccc(N3CCOCC3)c(F)c2)cc1`, for which the Potency entry was “inactive”.

For `O=C(CN1C(=O)CCn2nc(-c3ccccc3)cc21)NCc1ccccc1`, the Potency entry was “inactive”.

For `CC(=O)Oc1ccc(C(=O)Nc2nccs2)cc1`, the Potency result was “inactive”.

On to `CCOC(=O)c1cc2occc2n1CC(=O)NC1CCC(C)CC1` (stereo not drawn), for which the Potency entry was “inactive”.

In the case of `COc1ccccc1C(=O)Nc1cccc(C(=O)N2CCOCC2)c1`, the Potency result is “inactive”.

For `Cc1ccc(C2Nc3ccccc3C(=O)N2CCN2CCNC2=O)cc1` (stereo not drawn), the Potency result was “inactive”.

Consider `COC(=O)C1(S(=O)(=O)C2(C(=O)OC)CCCC2)CCCC1`, for which the Potency entry was “inactive”.

For the molecule `O=C(CCN1CCN(C/C=C/c2ccccc2)CC1)Nc1cccc(F)c1`, the Potency entry was “inactive”.

Regarding `Cc1cc(NC(=O)CSc2nccn2-c2ccc([N+](=O)[O-])cc2)no1`, the Potency result is “inactive”.

Turning to `CN(C)c1ccc(/C=C/c2sc3ccccc3[n+]2C)cc1`, the Potency was 0.141 µM (active).

With `CC(=O)Oc1ccc(C)cc1N1C(=O)c2ccc(C(=O)O)cc2C1=O`, the Potency result is “inactive”.

Turning to `CCOC(=O)[C@]12CCC=C1N(Cc1cccc3ccccc13)C(=O)[C@H](CC(=O)NCc1cccc(C(F)(F)F)c1)C2`, the Potency is 23.1 µM (active).

With `CCN(C[C@H]1N[C@@](CC)(C(=O)OC)[C@H]2C(=O)N(C)C(=O)[C@@H]12)C(=O)Nc1ccc(F)cc1`, the Potency result was “inactive”.

For `NC(N)=Nc1nc(-c2ccccc2)c2cc(Cl)ccc2n1`, the Potency is 16.4 µM (active).

Turning to `Cn1cc([N+](=O)[O-])c(C(=O)Nc2ccc3c(c2)OCCO3)n1`, the Potency result was “inactive”.

Consider `C/C(=N\c1nc2ccccc2n1C)c1cc(Cl)ccc1O`, for which the Potency result was “inactive”.

On to `Cc1ccc(S(=O)(=O)N2CCCCC2)cc1NC(=O)CCNC(=O)c1ccccc1Cl`, for which the Potency entry is “inactive”.

As to `CC1CCN(C(=O)CSc2nnc(-c3ccco3)n2N)CC1`, the Potency result is “inactive”.

Regarding `CS(=O)(=O)Nc1ccc(C2=NN(S(C)(=O)=O)C(c3cccs3)C2)cc1` (stereo not drawn), the Potency result was “inactive”.

On to `CCc1ccc2c(c1)C1(NN=C(c3ccccc3)S1)C(=O)N2` (stereo not drawn), for which the Potency is 2.31 µM (active).

Regarding `Cn1c(SCC(=O)N2CCCC2)nnc1-c1cccs1`, the Potency entry was “inactive”.

Consider `Cc1nnc2n1N=C(c1ccccc1)CS2`, for which the Potency entry was “inactive”.

`COc1ccc(C)cc1S(=O)(=O)Nc1cc2c3c(c1)CCC(=O)N3CCC2`: the Potency result is “inactive”.

In the case of `C/C(=N\Nc1ccc([N+](=O)[O-])cc1)c1ccc(-n2nncc2C(C)(C)C)cc1`, the Potency result is “inactive”.

Take `COc1ccccc1CNC(=O)c1ccc(-n2c(C)cc3c2CCCC3)cc1`: the Potency was 14.6 µM (active).

For `CCOC(=O)/C(C#N)=C\c1c(C)cc(C)c(COC(C)=O)c1C`, the Potency entry was “inactive”.

Turning to `CCN(CC(=O)Nc1ccc2c(c1)OCO2)S(=O)(=O)c1ccccc1`, the Potency entry is “inactive”.

As for `C=CCNC(=S)/N=c1/ccccn1Cc1ccccc1`, the Potency is 1.84 µM (active).

Take `CCCC(C)C(=O)OCC(=O)Nc1c(Br)cc(C)cc1Br` (stereo not drawn): the Potency entry was “inactive”.

On to `CN(C(=O)COC(=O)c1cc(=O)[nH]c2ccccc12)C1CCCCC1`, for which the Potency entry is “inactive”.

In the case of `Cc1ccc(OCC(=O)Nc2ccc(S(=O)(=O)Nc3ccccn3)cc2)cc1`, the Potency result is “inactive”.

Regarding `Cc1cc(Cl)nc(NC(=O)Nc2cccc(Cl)c2)n1`, the Potency entry is “inactive”.

With `COc1cccc(C(=O)N/N=C(\C)c2cccc(NC(=O)c3ccc(F)cc3)c2)c1OC`, the Potency was 23.1 µM (active).

`O=C(Nc1ccc(F)cc1)C(CCc1ccccc1)N1CCN(CC(=O)N2CCCC2)CC1` (stereo not drawn): the Potency entry is “inactive”.

In the case of `COc1ccc(-c2cc(C(=O)NCCCn3ccnc3)no2)cc1`, the Potency entry is “inactive”.

Turning to `COCCCNC(=O)CN1CCN(Cc2ccccc2Cl)C1=O`, the Potency entry is “inactive”.

In the case of `COc1ccc(N(Cc2cc3cc(OC)ccc3[nH]c2=O)S(C)(=O)=O)cc1`, the Potency entry is “inactive”.

For `COc1ccc(Cl)cc1NS(=O)(=O)c1cccc(C(=O)NCC2CCCO2)c1` (stereo not drawn), the Potency entry was “inactive”.

As to `Cn1c(=O)[nH]c(=O)c2c1nc(CN(Cc1ccccc1)Cc1ccccc1)n2CCN1CCOCC1`, the Potency entry is “inactive”.

With `CC(C)Oc1ccc(CCC(=O)NNC(=S)NCc2ccccc2)cc1`, the Potency entry was “inactive”.

Regarding `O=C(NCCCn1ccnc1)C1CCCN(S(=O)(=O)c2cc(Cl)ccc2Cl)C1` (stereo not drawn), the Potency result was “inactive”.

Consider `Brc1ccc(-c2csc(N/N=C/c3ccc4c(c3)OCO4)n2)cc1`, for which the Potency is 8.2 µM (active).

Regarding `C#CCN(C[C@H]1[C@H](OC(=O)NC2CCCC2)[C@H](OC(=O)NC2CCCC2)C[C@H]2C(=O)N(c3ccccc3)C(=O)[C@@H]12)S(=O)(=O)c1ccc(C)cc1`, the Potency result was “inactive”.

`CCOc1ccc(S(=O)(=O)Nc2nc3cc(OC)ccc3s2)cc1`: the Potency result was “inactive”.

On to `CC(C)(C)OC(=O)NNc1c2ccccc2nc2ccccc12`, for which the Potency is 13 µM (active).

`Cc1ccc(OCC(=O)N/N=C\c2ccco2)c(C)c1`: the Potency result was “inactive”.

`COc1cccc(N(C(=O)CNC(=O)c2ccco2)C(C(=O)NC2CCCCC2)c2cccnc2)c1` (stereo not drawn): the Potency result was “inactive”.

`Cc1cc(C)cc(NC(=O)COc2coc(CN3CCN(c4ccccc4)CC3)cc2=O)c1`: the Potency result was “inactive”.

In the case of `CCN(CC)C(=O)C1=C(C)N(Cc2ccc(C(C)(C)C)cc2)C(=O)C(CC(=O)NCc2cccc3ccccc23)C1` (stereo not drawn), the Potency was 16.4 µM (active).

As for `COc1ccc(-c2nc3cc(C)ccn3c2NC2CCCCC2)cc1SC1CCCCC1`, the Potency is 20.9 µM (active).

As to `CCc1cc(CNC(=O)CC2C(=O)NCCN2CC2CCCCC2)on1` (stereo not drawn), the Potency result is “inactive”.

With `O=C(COC(=O)c1ccccc1O)NCc1ccco1`, the Potency result is “inactive”.

Turning to `CCOc1ccc2c(=O)c(-c3ccc4c(c3)OCCCO4)c(C)oc2c1`, the Potency is 13 µM (active).

With `O=C(COC(=O)c1cc(-c2cccs2)nn1-c1ccccc1)Nc1cc([N+](=O)[O-])ccc1Cl`, the Potency entry was “inactive”.

In the case of `CC(C)Oc1ccc(CCc2nnc(SCC(=O)O)n2-c2ccccc2)cc1`, the Potency entry was “inactive”.

With `COc1cc(OC)cc(-c2sc3ccc(OC)cc3c2-c2ccc3cc[nH]c3c2)c1`, the Potency entry is “inactive”.
